Our source for the composite z-score values is PubChem BioAssay.

Chain of Neurogenic locus notch homolog protein 2 (Homo sapiens) (Q04721 whole entry, looked up): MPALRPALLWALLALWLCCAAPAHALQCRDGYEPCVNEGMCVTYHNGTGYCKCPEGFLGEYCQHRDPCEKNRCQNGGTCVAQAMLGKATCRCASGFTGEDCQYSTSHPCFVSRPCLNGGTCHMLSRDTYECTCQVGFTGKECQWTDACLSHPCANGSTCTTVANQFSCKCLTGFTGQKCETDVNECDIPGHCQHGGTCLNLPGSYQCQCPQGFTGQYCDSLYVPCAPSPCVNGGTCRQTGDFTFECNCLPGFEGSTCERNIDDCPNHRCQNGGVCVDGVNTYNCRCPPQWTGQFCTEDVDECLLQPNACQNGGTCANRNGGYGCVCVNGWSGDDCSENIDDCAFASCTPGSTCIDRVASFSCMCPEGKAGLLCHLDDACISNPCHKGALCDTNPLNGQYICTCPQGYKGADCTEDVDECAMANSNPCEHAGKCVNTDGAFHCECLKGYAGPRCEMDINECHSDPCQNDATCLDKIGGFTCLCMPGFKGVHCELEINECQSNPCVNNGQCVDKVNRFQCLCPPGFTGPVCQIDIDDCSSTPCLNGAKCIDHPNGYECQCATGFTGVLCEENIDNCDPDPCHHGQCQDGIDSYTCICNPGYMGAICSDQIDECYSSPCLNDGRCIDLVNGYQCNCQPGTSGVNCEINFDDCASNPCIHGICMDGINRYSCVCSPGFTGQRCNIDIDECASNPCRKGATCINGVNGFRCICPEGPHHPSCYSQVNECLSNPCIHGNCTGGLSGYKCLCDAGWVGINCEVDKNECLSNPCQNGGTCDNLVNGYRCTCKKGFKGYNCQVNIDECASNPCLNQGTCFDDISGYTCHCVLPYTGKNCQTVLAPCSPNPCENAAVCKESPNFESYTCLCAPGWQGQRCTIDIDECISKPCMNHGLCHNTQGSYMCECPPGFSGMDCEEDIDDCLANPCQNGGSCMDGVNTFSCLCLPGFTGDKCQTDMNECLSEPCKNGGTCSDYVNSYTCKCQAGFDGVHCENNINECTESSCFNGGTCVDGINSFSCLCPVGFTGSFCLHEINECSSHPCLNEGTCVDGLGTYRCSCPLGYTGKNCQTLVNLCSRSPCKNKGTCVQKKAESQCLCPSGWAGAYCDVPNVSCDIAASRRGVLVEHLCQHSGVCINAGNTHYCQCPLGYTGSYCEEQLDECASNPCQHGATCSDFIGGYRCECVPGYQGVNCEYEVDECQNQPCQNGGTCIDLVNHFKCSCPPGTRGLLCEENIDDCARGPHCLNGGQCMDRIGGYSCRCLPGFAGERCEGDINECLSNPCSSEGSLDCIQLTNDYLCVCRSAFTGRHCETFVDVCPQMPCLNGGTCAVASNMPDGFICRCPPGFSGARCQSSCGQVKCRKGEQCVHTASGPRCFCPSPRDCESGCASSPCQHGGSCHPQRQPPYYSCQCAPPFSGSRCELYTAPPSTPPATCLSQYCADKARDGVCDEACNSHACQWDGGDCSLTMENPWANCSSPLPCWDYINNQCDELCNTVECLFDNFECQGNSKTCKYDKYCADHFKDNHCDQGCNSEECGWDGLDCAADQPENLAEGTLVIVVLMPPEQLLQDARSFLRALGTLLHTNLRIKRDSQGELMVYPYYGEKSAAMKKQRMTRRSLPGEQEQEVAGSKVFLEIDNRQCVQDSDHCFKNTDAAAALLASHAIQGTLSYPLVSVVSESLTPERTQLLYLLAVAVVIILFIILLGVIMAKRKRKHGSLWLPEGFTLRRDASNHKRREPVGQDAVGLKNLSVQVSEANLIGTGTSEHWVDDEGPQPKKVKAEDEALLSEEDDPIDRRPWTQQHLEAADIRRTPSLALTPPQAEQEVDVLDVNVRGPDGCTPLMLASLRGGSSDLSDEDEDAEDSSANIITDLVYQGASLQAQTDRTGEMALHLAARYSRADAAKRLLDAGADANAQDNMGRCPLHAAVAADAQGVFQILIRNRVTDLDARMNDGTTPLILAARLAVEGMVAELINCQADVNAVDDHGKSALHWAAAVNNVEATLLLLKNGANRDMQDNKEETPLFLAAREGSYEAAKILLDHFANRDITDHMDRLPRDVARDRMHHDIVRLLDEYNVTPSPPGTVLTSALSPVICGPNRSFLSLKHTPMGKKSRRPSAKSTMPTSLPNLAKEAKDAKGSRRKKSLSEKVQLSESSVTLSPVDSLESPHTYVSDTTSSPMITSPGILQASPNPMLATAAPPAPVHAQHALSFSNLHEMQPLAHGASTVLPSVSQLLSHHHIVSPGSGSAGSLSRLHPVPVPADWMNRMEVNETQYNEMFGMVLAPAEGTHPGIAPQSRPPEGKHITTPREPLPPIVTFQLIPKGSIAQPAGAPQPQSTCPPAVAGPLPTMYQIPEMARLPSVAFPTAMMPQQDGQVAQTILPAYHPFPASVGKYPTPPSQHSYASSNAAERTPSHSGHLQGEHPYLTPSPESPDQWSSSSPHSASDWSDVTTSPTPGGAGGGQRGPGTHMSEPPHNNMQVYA

The assay addresses Neurogenic locus notch homolog protein 2 (Homo sapiens) (UniProt Q04721). As to the kind of experiment: Notch2 binders on small-molecule microarrays, primary screen, biochemical, small-molecule microarray, 635 nm fluorescence, stem cell growth factors (AID 1073). Particulars: Notch2 binding, higher = more signal.
`C=CCC(OC(C)=O)[C@@H]1[C@@H](N(Cc2cccc3ccccc23)C(=O)Cc2ccc(F)cc2)c2cc(OCCCO)ccc2N1C(=O)Cc1ccc2ccccc2c1` (stereo partly specified): the composite z-score is -0.241. To `COC(=O)c1ccc(C#CC(NP(=O)(c2ccccc2)c2ccccc2)c2ccccc2)cc1` (stereo unspecified) belongs 1.87. To `C[C@H]1COC(=O)[C@H](Cc2ccccc2)NC(=O)[C@@H](C)COC(=O)[C@H](Cc2ccccc2)NC1=O` belongs 0.694.

`CCOC(=O)C[C@H]1[C@H](OC(=O)c2cc3ccccc3oc2=O)[C@@H](NC(=O)C2CCCCC2)c2cc(OCCCO)ccc2N1C(=O)c1ccc2ccccc2n1` displayed a composite z-score of 0.432. Regarding `COc1cccc([C@@H]2[C@@H](C)CC[C@H]3C(=O)N(C)[C@@H](C(C)C)C(=O)N23)c1`, the composite z-score is 0.188.

Turning to `COCC(=C=CC[C@H](O)c1ccc(OCCO)cc1)C[C@H](O)c1ccccn1`, the composite z-score was -0.499. To `C=C(CCCC)C(=O)CC[C@@H](OC(=O)c1cccnc1)c1cccc(OCCO)c1` belongs -0.552. To `CC(C)NC(=O)[C@@]1(Cc2ccccc2I)c2ccccc2C(=O)N(C2CCCCC2)[C@H]1c1ccc(CO)cc1` belongs 1.18; to `NC(=O)[C@H]1[C@@H]2C(=O)O[C@@H](c3ccccc3)[C@@H](c3ccccc3)N2[C@@H](c2ccc(O)cc2)[C@]12C(=O)Nc1ccc(C#CCCO)cc12`, -0.982; to `C=CCNC(=O)[C@@H]1[C@H]2C(=O)O[C@H](c3ccccc3)[C@H](c3ccccc3)N2[C@H](c2ccc(OCCO)cc2)[C@@]12C(=O)N(C(=O)OCCOC)c1ccc(C#CC3(O)CCCCCC3)cc12`, 1.42. To `CSCC[C@@H]1NC(=O)CC=C[C@@H](C)COC(=O)[C@H](CCSC)NC(=O)CC=C[C@@H](C)COC1=O` belongs -0.121.
